Pol eta inh = inhibitors of human DNA polymerase eta | Q9Y253 | recombinant Pol eta, fluorescent DNA replication assay | Potency, µM (highest dose often 114 µM), for inactives: at the highest dose activity change, negative = inhibition, usual class: inhibitors | 1.2% of 390,000 active; also: % is scaled to controls: 0 for no effect and ±100 for the full control effect
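Fluorescent replication assay: 50 nM final substrate added after a 15 min room-temperature compound preincubation with 10 nM enzyme. Signal taken at 0 min and again at 10 min.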
Pol beta inh = blocks human DNA polymerase beta activity; Pol beta primer extension/strand displacement, fluorescence kinetic; Potency, µM (titrated, usually from 114 µM), without a hit: top-dose activity change, negative = inhibition, hits mostly inhibitors; 1.3% of 340,000 active; also: % is scaled to controls: 0 for no effect and ±100 for the full control effect
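Human Pol beta at 10 nM; strand-displacement substrate 50 nM final. Compound exposure 15 min at room temperature before start, reaction 10 min at room temperature.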
Pol iota inh = DNA polymerase iota (human) inhibition; Pol iota fluorescent replication assay, 10 min; 1% of 390,000 active; AID 588590; Q9UNA4; Potency, µM (highest dose often 115 µM), for the others: at the top dose activity, negative = inhibition, most hits filed as inhibitors
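Fluorescent replication assay read twice, at 0 min and 10 min after adding 50 nM (final) substrate. Enzyme (10 nM) and compounds were first incubated 15 min at room temperature; enzyme-free buffer wells were negative controls.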
POLK inh = DNA polymerase kappa (human) inhibition. Q9UBT6. purified Pol kappa, fluorescent DNA synthesis assay, 10 min. Potency, µM (titrated, usually from 107 µM), for the others: at the highest dose activity, negative = inhibition, hits mostly inhibitors. 0.53% of 400,000 active. AID 588579; also: % is scaled to controls: 0 for no effect and ±100 for the full control effect
Target sequence (Q9UBT6 whole entry, looked up): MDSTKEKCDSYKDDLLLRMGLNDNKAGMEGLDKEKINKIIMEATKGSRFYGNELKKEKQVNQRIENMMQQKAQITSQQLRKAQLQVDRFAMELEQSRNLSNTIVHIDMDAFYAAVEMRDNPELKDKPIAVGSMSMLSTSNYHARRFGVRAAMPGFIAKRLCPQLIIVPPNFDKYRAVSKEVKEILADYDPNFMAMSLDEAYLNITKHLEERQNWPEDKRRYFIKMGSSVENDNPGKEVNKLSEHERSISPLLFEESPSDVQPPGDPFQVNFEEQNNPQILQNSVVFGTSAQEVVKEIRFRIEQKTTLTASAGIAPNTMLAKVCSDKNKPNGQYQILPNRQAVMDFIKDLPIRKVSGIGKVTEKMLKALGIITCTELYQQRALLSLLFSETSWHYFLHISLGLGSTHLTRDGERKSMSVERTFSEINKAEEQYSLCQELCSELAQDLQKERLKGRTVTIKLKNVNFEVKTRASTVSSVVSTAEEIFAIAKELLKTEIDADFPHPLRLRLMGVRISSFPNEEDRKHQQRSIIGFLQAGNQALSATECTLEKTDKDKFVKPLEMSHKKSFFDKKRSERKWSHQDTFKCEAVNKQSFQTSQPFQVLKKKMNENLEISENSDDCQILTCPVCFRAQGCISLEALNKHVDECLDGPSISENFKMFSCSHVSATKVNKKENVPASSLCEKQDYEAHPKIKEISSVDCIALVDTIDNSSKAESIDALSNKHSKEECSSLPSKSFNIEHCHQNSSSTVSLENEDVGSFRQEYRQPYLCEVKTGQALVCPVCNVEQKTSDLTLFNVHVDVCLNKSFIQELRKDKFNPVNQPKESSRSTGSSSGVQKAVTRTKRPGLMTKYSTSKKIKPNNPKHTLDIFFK
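Here, compound and 10 nM enzyme are combined for 15 min at room temperature; adding 50 nM substrate (final) starts DNA synthesis, tracked by fluorescence at 0 and 10 min against buffer-only wells.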
L3MBTL1 block = inhibitors of human L3MBTL1; Q9Y468; AlphaScreen L3MBTL1–H3K9me1 peptide binding; Potency, µM (doses to about 57.1 µM), without a hit: at the top dose activity, negative = inhibition, usual class: inhibitors; 0.66% of 230,000 active; AID 485360; also: % is scaled to controls: 0 for no effect and ±100 for the full control effect; nearly all actives have a fitted effect of over 60% in size
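AlphaScreen proximity signal between nickel-chelate acceptor and streptavidin donor beads (final 10 ug/mL) reports binding of 50 nM L3MBTL1 to 75 nM biotin-H3 K9me1 peptide; complex incubated with compounds 30 min at room temperature; cefsulodin titration as control.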
Active calls of the source: *; ? = inconclusive; · = no result given; ! = a repeat was not active; [ ] = another dose, or the depositor's remark. An excerpt weighted towards active compounds, which were near 2.4% of everything screened. Calls follow the shape of the dose curve; as a rule, active = well fitted curve in the direction sought with a large enough effect; inconclusive = small, poorly fitted or top-dose-only effect, or another doubt; inactive = no such curve, though single readings can be large; an effect the other way counts as inactive or inconclusive. Potency is read from the fitted curve at half-maximal effect.

SMILES	Pol eta inh	Pol beta inh	Pol iota inh	POLK inh	L3MBTL1 block
CCOc1ccccc1CNC(=O)c1cc2c(=O)n(Cc3ccccc3)ccc2nc1C	-5%	25µM*	?	-10%	·
COc1ccc2c(c1)Cc1sc(NC(=O)c3ccccc3)nc1-2	16%	7%	16µM*	-11%	·
CCOC(=O)c1oc2cc(O)cc(O)c2c(=O)c1OCc1ccccc1	-16%	·	32%	-1%	·
Nc1c(C(=O)Nc2nccs2)sc2nc(-c3cccs3)cc(C(F)(F)F)c12	?	45µM*	-12%	1%	·
O=C(NN1C(=O)/C(=C/c2ccc(O)cc2)SC1=S)c1ccccc1O	79µM*	-20%	?	-26%	·
O=C1c2ccccc2NC(c2cccc(F)c2)N1Cc1ccco1 (configuration not stated)	-6%	7.9µM*	8%	-18%	4.5µM*
NNC(=O)c1cc(O)c(O)c(O)c1	-1%	3.2µM*	?	56µM*	0.56µM*
Oc1ccc(CNc2ccc(F)cc2)c2cccnc12	2%	24%	50%	-19%	32µM*
Cc1cc(C(=O)O)ccc1-n1c(C)cc(/C=C2\SC(=O)NC2=O)c1C	50µM*	?	?	-27%	-16%
CCn1c2ccccc2c2cc(N=C3SC(CC(=O)Nc4ccccc4OC)C(=O)N3C)ccc21 (configuration not stated)	5%	17%	15%	-6%	-6%
O=C(NNC(=O)c1cc2ccccc2cc1O)Nc1ccccc1F	-5%	?	-24%	-7%	·
O=S(=O)(Cc1ccccc1)N(O)c1ccccc1	-7%	9%	71%	-4%	·
Oc1ccc(-c2csc(Nc3ncccn3)n2)cc1O	1%	?	32µM*	-27%	-1%
COC(=O)CCC(=O)OC1(C)C(=O)C2=CN(CCc3ccccn3)C(c3ccc(OC)cc3)=CC2=C(Br)C1=O (configuration not stated)	32µM*	·	?	-16%	·
COc1cccc(NC(=O)CN(C)CC(=O)NCc2ccco2)c1	-4%	·	13%	-2%	-1%
Cc1ccc(OCC(=O)N/N=C/C=C/c2ccco2)c(Br)c1	-6%	-23%	50µM*	79µM*	·
O=C(c1ccc(OCc2cn3ccccc3n2)cc1)N1CCN(S(=O)(=O)c2ccccc2F)CC1	?	·	79µM*	-13%	-2%
COC(=O)C(N)Cc1ccc(O)cc1 (configuration not stated)	-10%	-1%	-21%	1%	·
CCOc1ccccc1CNc1nc2ccccc2n1C	8%	29%	5%	-1%	5%
Cc1cc(O)c(C(=O)/C=C/c2cccc([N+](=O)[O-])c2)c(=O)o1	79µM*	?	40µM*	?	-7%
S=c1[nH]nc(-c2ccccc2)n1/N=C/c1cccc(Br)c1	2%	2%	100%	-1%	-2%[2.29 µM]
O=C(Nc1cccc(-c2cn3cccnc3n2)c1)c1ccc(Br)o1	-7%	1%	79µM*	?	8%
CC1(OC(=O)C2CCCC2)C(=O)C=C2C=C(c3ccsc3)N(CCCCO)C=C2C1=O (configuration not stated)	-7%	29%	107%	1%	·
FC(F)c1nc2ccccc2[nH]1	0%	50µM*	24%	-5%	-29%
NNc1ccc(Cc2ccc(Cl)cc2Cl)nn1	-13%	2%	48%	-2%	13µM*
SMILES	Pol eta inh	Pol beta inh	Pol iota inh	POLK inh	L3MBTL1 block
COc1ccc(N2CCN(S(=O)(=O)c3ccc(-n4cnnn4)c(C)c3)CC2)cc1	32µM*	28µM*	?	?	-3%
N#Cc1cccc(NC(=O)CSc2sc3c(O)cc(=O)[nH]c3c2C#N)c1	50µM*	?	?	?	·
COc1cc(OC)c(NS(=O)(=O)c2ccc3c(c2)CCCN3C(C)=O)cc1Cl	-15%	1%	-7%	-13%[60.1 µM]	·
COc1cccc(/C=N/Nc2ccc([N+](=O)[O-])cc2)c1O	-12%	45µM*	20%	-4%	·
CCCN1CNc2c(c(=O)[nH]c(=S)n2CCc2ccc(Cl)cc2)C1	·	·	8%	-21%	·
C=CCn1c(C)nnc1SCC(=O)N1c2ccccc2NC(=O)C1(C)C	-6%	·	·	·	·
O=S(=O)(N=C1C=CC(=NS(=O)(=O)c2ccccc2)c2ccccc21)c1ccccc1	50µM*	·	·	·	·
Cc1cc(/C=C2\C(=N)N3N=C(S(C)(=O)=O)SC3=NC2=O)c(C)n1Cc1ccccc1	35µM*	?	?	-8%	·
Nc1ccc(/C=C/c2ccc(N)cc2S(=O)(=O)O)c(S(=O)(=O)O)c1	·	·	·	3.2µM*	·
CC(=O)c1ccc(NC(=O)c2c3c(nc4ccccc24)C(=O)N(C2CCCCC2)C3)cc1	0%	3%	-2%	-7%	·
CC(=O)Nc1ccc(NS(=O)(=O)c2ccc(-c3cnc(C4CC4)o3)cc2)cc1	-6%	5%	19%	-29%	·
O=C1NC(=S)S/C1=C\c1ccc(SCc2ccco2)o1	1.6µM*	2.2µM*	?	1.8µM*	3.5µM*
COc1ccc(Cl)cc1NC(=O)c1cc2c(=O)n3ccccc3nc2s1	·	7.1µM*	-25%	-7%	·
CCOC(=O)CN1C(=N)N(c2nc(NC(C)C)nc(OC)n2)CC1=O	0%	22%	79µM*	-1%	5%
C=CCn1c(SCC(C)=O)nc2scc(-c3ccco3)c2c1=O	40µM*	10µM*	?	?	·
C#CCOCCOCCOCCNc1nc(N2CCN(C(=O)CCCCCCCCCCNC(=O)[C@H](CO)n3cc(CCCCCN)nn3)CC2)nc(N2CCN(C(=O)CCCCCCCCCCNC(=O)[C@H](CCCN=C(N)N)n3cc(C[C@@H](C)CC)nn3)CC2)n1	·	·	·	·	-2%
O=C(O)CSc1c2c(nc3cc(C(=O)Nc4ccc(F)c(Cl)c4)ccc13)CCCC2	50µM*	20%	?	-10%	·
CCC(C)[C@H](NC(=O)N1CC(=O)Nc2ccccc21)C(=O)N1CCC[C@H]1C(=O)O (some centres not stated)	-18%	3%	79µM*	11%	-7%
Nc1ccc(C(=O)N/N=C/c2cn(Cc3ccc(F)cc3)c3ccccc23)cc1	-12%	-28%	8%	-16%	·
O=C(O)c1ccc(CN2C(=O)CSC2=S)cc1	-3%	?	?	50µM*	?
CCC(=O)Nc1nnc(Sc2ccc(N(C)C)cc2)s1	-4%	50µM*	?	-9%	-7%
CCNc1ncc2nc(-c3ccccc3)c(=O)n(C)c2n1	·	·	·	1%[60.1 µM]	·
C[C@@]12C=Cc3occc3[C@H]1CC[C@@]13C[C@@H](CC[C@H]12)[C@@](O)(CO)C3	·	·	·	-6%[60.1 µM]	·
